Source: PubChem BioAssay (National Center for Advancing Translational Sciences (NCATS))
Compounds with a hit are over-represented: about 3.1% of the library has one in this group of screens.
PI4K2A block: qHTS for small molecular inhibitors of PI4K2A; Phosphatidylinositol 4-kinase type 2-alpha (Homo sapiens), Q9BTU6; purified PI4K2A, ADP-Glo luminescence, 1 h; hits give low values; activity change, negative = inhibition, % at 76.9 µM; 0.13% of 420,000 active; in the data active = activity change below about -50%; inconclusive = mostly about -30% to -49%;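 note: -100% = wells without enzyme as full effect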
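In this quantitative HTS, ADP production by PI4K2A was quantified luminescently after 1 h at ambient temperature; 100 microM adenosine served as plate-quality control.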
GLS inh: qHTS for Inhibitors of Glutaminase (GLS) | Glutaminase kidney isoform, mitochondrial (Homo sapiens), O94925 | GLS enzymatic activity, qHTS titration | Potency, µM (doses to about 45.5 µM), inactives show top-dose activity change, negative = inhibition, actives largely listed as inhibitors | 0.21% of 410,000 active | AID 624170, 2012; note: potency is the fitted concentration of half-maximal effect
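Assay buffer: 45 mM KH2PO4 pH 8.2, 0.02% Tween-20. hKGA acts on L-glutamine (1 mM solution added); product glutamate is reported by an oxidase/peroxidase Amplex Red coupling, with fluorescence taken at baseline and 30 min.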
VDR inhibitor: Inhibitors of the vitamin D receptor (VDR): qHTS | VDR-SRC2-3 peptide fluorescence polarization, 2 h | 0.93% of 400,000 active | Vitamin D3 receptor (Homo sapiens), P11473 | Potency, µM, for the others: max response, negative = inhibition, most hits filed as inhibitors | AID 504847, 2011; note: potency is the fitted concentration of half-maximal effect
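Compounds are added to VDR with labelled SRC2-3 coactivator peptide and held 2 h at room temperature. Inhibition of the VDR–peptide interaction is then read as a change in fluorescence polarization.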
PLK1 PBD block: qHTS for Inhibitors of PLK1-PDB (polo-like kinase 1 - polo-box domain): Primary Screen; Plk1 PBD binding of FITC phosphopeptide, fluorescence polarization; Serine/threonine-protein kinase PLK1 (Homo sapiens), P53350; Potency, µM, for inactives: max response, negative = inhibition, actives largely listed as inhibitors; 2.8% of 360,000 active; note: potency is the fitted concentration of half-maximal effect; series mostly up to about 57 µM; nearly all actives have a fitted effect of over 65% in size
GCN5L2 inh: qHTS Assay for Inhibitors of GCN5L2; Histone acetyltransferase KAT2A (Homo sapiens), Q92830; GCN5L2 HAT assay, ThioGlo1 CoA-SH fluorescence; Potency, µM (highest dose often 58.9 µM), without a hit: at the highest dose activity change, negative = inhibition, hits mostly inhibitors; 0.21% of 390,000 active; AID 504327, 2011; note: potency is the fitted concentration of half-maximal effect
Target sequence (Q92830 whole entry, looked up): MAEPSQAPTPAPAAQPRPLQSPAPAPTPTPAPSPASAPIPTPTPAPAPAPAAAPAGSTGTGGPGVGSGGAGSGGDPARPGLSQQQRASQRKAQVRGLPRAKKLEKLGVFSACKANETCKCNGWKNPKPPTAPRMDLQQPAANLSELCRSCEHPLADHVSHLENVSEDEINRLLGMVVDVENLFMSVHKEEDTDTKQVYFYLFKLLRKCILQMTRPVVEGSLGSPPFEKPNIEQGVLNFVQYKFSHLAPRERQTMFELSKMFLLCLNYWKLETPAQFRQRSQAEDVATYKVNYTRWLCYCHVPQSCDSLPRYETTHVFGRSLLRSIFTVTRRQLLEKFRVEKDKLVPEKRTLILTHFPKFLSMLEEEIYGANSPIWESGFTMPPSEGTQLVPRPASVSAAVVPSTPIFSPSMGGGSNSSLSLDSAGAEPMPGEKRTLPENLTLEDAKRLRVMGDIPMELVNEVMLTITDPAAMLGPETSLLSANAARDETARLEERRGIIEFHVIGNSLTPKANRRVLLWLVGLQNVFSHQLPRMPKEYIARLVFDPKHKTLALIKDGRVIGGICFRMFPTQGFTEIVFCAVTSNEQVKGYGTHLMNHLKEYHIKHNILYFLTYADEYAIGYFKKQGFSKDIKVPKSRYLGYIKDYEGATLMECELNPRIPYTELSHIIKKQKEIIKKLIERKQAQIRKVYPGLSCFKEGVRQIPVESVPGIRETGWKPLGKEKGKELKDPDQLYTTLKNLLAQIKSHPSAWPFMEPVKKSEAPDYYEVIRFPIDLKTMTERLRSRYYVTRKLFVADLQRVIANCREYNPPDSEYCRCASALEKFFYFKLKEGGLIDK
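Preincubate 20nM GCN5L2 with compound 15 min, RT → add 50uM ThioGlo1 + 75uM H3(1-25) + 70uM acetyl-CoA → read fluorescence 0 and 20 min. Primary qHTS; fluorescent artifacts likely.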
TbPYK confirm: qHTS of Trypanosoma Brucei Inhibitors: Confirmatory Assay for Cherry-picked Compounds; 67% of 890 active; shares compounds with PLK1 PBD block; recombinant TbPYK, Kinase-Glo ATP luminescence; Potency, µM (highest dose often 76.9 µM), for inactives: top-dose activity change, negative = inhibition, actives largely listed as inhibitors; note: potency is the fitted concentration of half-maximal effect; nearly all actives have a fitted effect of over 70% in size
TbPYK ADP-Glo: qHTS of Trypanosoma Brucei Inhibitors: Orthogonal Assay for Cherry-picked Compounds; Potency, µM (series often up to 76.9 µM), for inactives: at the top dose activity change, negative = inhibition, actives largely listed as inhibitors; shares compounds with PLK1 PBD block; AID 720584, 2013; recombinant TbPYK, ADP-Glo luminescence, 60 min; 62% of 890 active; note: potency is the fitted concentration of half-maximal effect; nearly all actives have a fitted effect of over 75% in size
Active calls of the source: *. Unless noted, calls come from the whole dose curve; as a rule, active = well fitted curve in the direction sought with a large enough effect; inconclusive = small, poorly fitted or top-dose-only effect, or another doubt; inactive = no such curve, though single readings can be large; an effect the other way counts as inactive or inconclusive. Unless noted, % is set by controls: 0 for no effect and ±100 for the full control effect.

`Cc1ccccc1NC(=O)N(C)[C@H]1C[C@H]2c3[nH]c4c(-c5ccc6c(c5)OCO6)cccc4c3CCN2C[C@H]1[C@H](C)O` gave PI4K2A block -2.
For COC(=O)[C@@H](O)CC[C@@H](C)Cc1c(OC)c(OC)c(C)c(OC)c1OC the results were VDR inhibitor 1%.
Cc1ccc(-n2nc3c(c2NC(=O)c2cccs2)CS(=O)(=O)C3)cc1 was read as PI4K2A block -4, GLS inh 12%, VDR inhibitor 1%, PLK1 PBD block -18% and GCN5L2 inh -4%.
Screening O=C(COc1cccc(C(F)(F)F)c1)N1CCN(c2ccc(O)cc2)CC1 returned PI4K2A block -17, GLS inh inconclusive, VDR inhibitor 8%, PLK1 PBD block -2%, GCN5L2 inh 4%, TbPYK confirm 8.9µM* and TbPYK ADP-Glo inconclusive.
`CCc1ccc(NC(=O)NCC2CCN(c3ccc(OC)cc3)C2)cc1` (centres undefined) gave PI4K2A block 1, GLS inh 15%, VDR inhibitor 2%, PLK1 PBD block -10%, GCN5L2 inh 2%, TbPYK confirm inconclusive and TbPYK ADP-Glo -29%.
O=C1Nc2ccccc2SC1=Cc1ccccc1 was read as PI4K2A block 1, GLS inh 3% and PLK1 PBD block -5%.
Cc1ccc2nc(-c3ccccn3)c(N)n2c1 was read as PI4K2A block -27, GLS inh 14%, PLK1 PBD block -1%, TbPYK confirm 28µM* and TbPYK ADP-Glo 11%.
`O=C(COC(=O)Cc1n[nH]c(=O)c2ccccc12)Nc1ccc(Cl)cc1F` gave PI4K2A block 0, GLS inh -9%, VDR inhibitor -14%, PLK1 PBD block -6% and GCN5L2 inh -3%.
For COC(=O)COc1ccc(C2Nc3c(Cl)ccc(C(=O)O)c3C3C=CCC32)cc1 (centres undefined) the results were PI4K2A block -10, GLS inh inconclusive, VDR inhibitor inconclusive, PLK1 PBD block 21µM*, GCN5L2 inh -23%, TbPYK confirm inconclusive and TbPYK ADP-Glo inconclusive.
For CC(=O)C(Sc1nn(C)c(=S)s1)C(=O)Nc1ccccc1 (centres undefined) the results were PI4K2A block -7, GLS inh -1%, VDR inhibitor 79µM*, PLK1 PBD block 27µM*, GCN5L2 inh inconclusive, TbPYK confirm 20µM* and TbPYK ADP-Glo 28µM*.
For O=C(CSc1nc2cc(Cl)ccc2o1)Nc1ccc(N2CCOCC2)cc1 the results were PI4K2A block 2, GLS inh -2%, VDR inhibitor -1%, PLK1 PBD block -7% and GCN5L2 inh 2%.
For COc1ccc(C(=O)N/C(=C\c2cccc3ccccc23)C(=O)N2CCN(C)CC2)cc1OC the results were PI4K2A block 7, GLS inh -5%, VDR inhibitor -2%, PLK1 PBD block -10% and GCN5L2 inh -1%.
